Screening results (PubChem)
Nrf2 inh: blocks Nrf2 signaling; Potency, µM (series often up to 46 µM), actives largely listed as inhibitors; 360,000 tested, 2.1% active; A549 ARE-Fluc reporter, luciferase luminescence, 18-24 h; further: nearly all actives have a fitted effect of over 60% in size
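A549 ARE_Fluc cells, 5000/well, 5% FBS OPTI-MEM; compounds in dose-response, 18-24 h at 37 °C/5% CO2; CellTiter-Fluor viability read (Ex 405/Em 525), then BugLite luciferase luminescence = Nrf2 activity.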
IL-2 act: IL-2 activation. IL-2 activation reporter assay, cell-based qHTS; stimulated with anti-CD3/CD4/CD28 beads; in transgenic mouse T cells. activation, % (series mostly up to about 46 µM). 360,000 tested, 0.065% active; in the data active means activation above about 50%; inconclusive means mostly about 30% to 49%
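Screening format: compound pinned onto unstimulated transgenic mouse T cells, 60 min incubation, then anti-CD3/anti-CD4/anti-CD28 bead stimulation for 18 hours at 37 degrees C, followed by EGFP and DsRed detection.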
Nrf2 activator: activators of Nrf2 (ARE) signaling; 410,000 tested, 0.31% active; AREc32 ARE-luciferase reporter (MCF7-derived line), luminescence, 24 h; AID 624171; Potency, µM (titrated, usually from 46.1 µM), usual class: activators; further: nearly all actives have a fitted effect of over 65% in size
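ARE-driven firefly luciferase activity in AREc32 cells measured after a 24 hr compound exposure at 37 deg C, using Steady-Glo reagent and a 30 min room-temperature hold.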
p53 reactivation: re-activators of mutant p53 | H1299 p53-A138V BP100-luciferase reporter, luminescence, 24 h | Potency, µM (titrated, usually from 92.2 µM), actives largely listed as activators | AID 504706 | 320,000 tested, 0.063% active; further: nearly all actives have a fitted effect of over 45% in size
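p53-null H1299 cells stably carrying temperature-sensitive p53-A138V and a BP100-luciferase reporter were pinned with compounds (4-point, 1:5 series) and held 24 hrs at 37 deg C. Luminescence was read 10 min after detection reagent.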
BRCA1 expr up: increases BRCA1 expression; MCF7-BRCA1-FFLuc reporter, luminescence, 48 h; response scale: scaled: vehicle 0%, 10 µM genistein 100%; Potency, µM (top dose mostly 46.1 µM), hits mostly activators; 380,000 tested, 1.1% active; further: nearly all actives have a fitted effect of over 80% in size
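Compounds are tested at multiple concentrations on MCF7 BRCA1-luciferase reporter cells seeded at 2000 per well; after 48 h, a single luminescence end-point is taken and curves fitted to the normalized data.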
A549 viability: kills or reduces viability of A549 cells in Nrf2 counter-screen; A549 ARE-Fluc cells, CellTiter-Fluor viability, 18-24 h; Potency, µM (series often up to 46 µM), usual class: inhibitors; 390,000 tested, 0.16% active; AID 504648
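A549 ARE-Fluc cells in 5% FBS OPTI-MEM, 5000 cells/well, rested 2 h then exposed to compounds in concentration-response for 18-24 h at 37 °C. Viability by CellTiter-Fluor fluorescence (Ex 405/Em 525) after 30 min; luciferase luminescence (BugLite, 15 min, RT) read afterwards.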
A number is an active result; . = inactive; ? = inconclusive; / = no result shown; [ ] = another dose, or the depositor's remark. Compounds with a hit are over-represented: about 3.2% of the library has one in this group of screens. Unless noted, the call rests on the fitted dose curve; in most records, active means well fitted curve in the direction sought with a large enough effect; inconclusive means small, poorly fitted or top-dose-only effect, or another doubt; inactive means no such curve, though single readings can be large; an effect the other way counts as inactive or inconclusive.

SMILES	Nrf2 inh	IL-2 act	Nrf2 activator	p53 reactivation	BRCA1 expr up	A549 viability
O=c1[nH]c(=O)n(Cc2ccco2)c2c1C(C(F)(F)F)(C(F)(F)F)N=C(CCC1CCCCC1)N2	.	.	.	.	.[1.84 µM]	.
CCCCOC(=O)c1ccc(NC(=O)/C(C#N)=C/c2ccc(C)o2)cc1	.	/	.	/	/	.
Cc1cccc(NC(c2nnc(-c3ccccc3)o2)c2ccc(F)cc2Cl)c1C (stereo unspecified)	.	/	.	/	/	.
Cc1ccccc1OCC(=O)NCC(c1ccc(Cl)cc1)N1CCCCC1 (stereo unspecified)	.	/	.	/	/	.
CC1Cc2ccccc2N1C(=O)c1ccc(N2CCCC2)c([N+](=O)[O-])c1 (stereo unspecified)	18µM	.	.	.	.	?
CC(=O)N1CCc2c(sc3c2c(=O)n(Cc2ccccc2)c(=O)n3Cc2cccc(Cl)c2)C1	21µM	/	.	/	.	.
COc1ccc(NC(=O)CSc2ncccc2C(=O)OC(C)C)cc1OC	9.2µM	.	.	.	.	.
Nc1nc2ncc(CNc3ccc(C(=O)NC(CCC(=O)O)C(=O)O)cc3)nc2c(=O)[nH]1 (stereo unspecified)	/	/	/	/	.	/
CN(C)CCN(C(=O)C1CCCCC1)c1nc2cc3c(cc2s1)OCCO3	/	.	.	/	11.2µM	/
COc1ccc(C2c3c(N)nc(CCc4ccccc4)nc3Oc3ccc4ccccc4c32)cc1OC (stereo unspecified)	?	/	/	/	/	.
O=C(NCCc1cccs1)c1ccc(Cn2c(SCc3ccccc3)nc3cccnc32)cc1	?	/	.	/	/	.
C(=N\Nc1nc2ccccc2[nH]1)/c1ccc2c(c1)OCCO2	2.59µM	.	.	.	.	?
O=C(Nc1ccc(-c2cnco2)cc1)c1ccc(Cl)cc1	.	.	.	.	.	.
CC(C)(C)c1ccc(C2CC2C(=O)N/N=C\c2ccc[nH]2)cc1 (stereo unspecified)	1.6µM	.	.[9.22 µM]	.	.	5.8µM
Cc1cc(OCC(=O)Nc2cccc(S(=O)(=O)N3CCCCC3)c2)ccc1Cl	.	.	.	.	.	.
Cn1nccc1C(=O)OCC(=O)Nc1nc(-c2ccccc2)cs1	.	.	.	?	.	.
COc1ccc(Nc2nc(-c3cccs3)cs2)c(OC)c1	?	.	.	?	.[1.84 µM]	.
O=C(COc1ccccc1Br)Nc1ccc(S(=O)(=O)N2CCCC2)cc1	13µM	.	.	.	.	.
CCCCCCCCCCCCCCCC[n+]1ccc(C(N)=O)cc1	?	.	.	.	.	.
O=C(OCC#CCSc1nnc(-c2cccc3ccccc23)o1)C1CC1	.	/	/	/	/	.
COc1ccccc1OCC(=O)Nc1ccc(S(=O)(=O)N2CCCC2)cc1	.	.	.	.	.	.
O=C(N/N=C/c1ccc([N+](=O)[O-])s1)c1cccc(Br)c1	21µM	.	.	.	.	?
COCc1nnc(NC(=O)c2cc(Cl)ccc2OC)s1	.	.	12.6µM	.	.	/
Cc1nc2ccn(Cc3ccco3)c(=O)c2cc1C(=O)Nc1ccc(F)cc1	.	/	13µM	/	/	.
Cc1ccc(S(=O)(=O)c2nnn3c2nc(NCc2ccc4c(c2)OCO4)c2sccc23)cc1C	?	/	.	/	/	.
SMILES	Nrf2 inh	IL-2 act	Nrf2 activator	p53 reactivation	BRCA1 expr up	A549 viability
O=C(CCN1C(=O)/C(=C/c2ccccc2)SC1=S)Nc1cccnc1	.	.	.	.	.	.
Cc1oc2ccc(O)cc2c1C(=O)c1ccc([N+](=O)[O-])cc1	?	.	.	.	.	.
COc1ccc(-c2nnc3n2N=C(c2c(OC)cccc2OC)CS3)cc1OC	.	/	/	/	/	.
COc1ccc(-c2cc(C(=O)OCC(=O)c3cccc(OC)c3)c3cccc(Cl)c3n2)cc1	?	/	.	/	/	.
CC1=C(C(=O)OC2CCCCCC2)C(c2cccc(Cl)c2)CC(=O)N1 (stereo unspecified)	16.4µM	/	.	/	.	.
CCOC(=O)c1c(C)oc2nc(C)nc(Nc3cc(C)ccc3OC)c12	?	/	.	/	/	.
